Measurements reported in paper PMC7862700, “An all-to-all approach to the identification of sequence-specific readers for epigenetic DNA modifications on cytosine”.

Assays:
Test in all cases: DAPPL (digital affinity profiling via proximity ligation, sequencing); 10 mM Tris-HCl pH 7.5, 50 mM NaCl, 1 mM DTT, 4% glycerol, room temperature, 30 min; GST-TFs on glutathione beads, 16-mer random dsDNA library, 0.1% formaldehyde crosslink after washing; high values mean tight binding
FEV = biological target: T1, FEV (Homo sapiens, UniProt Q99581 1-238); settings: protein: recombinant; tags: N-terminal GST; dsDNA, one strand shown
T1 sequence: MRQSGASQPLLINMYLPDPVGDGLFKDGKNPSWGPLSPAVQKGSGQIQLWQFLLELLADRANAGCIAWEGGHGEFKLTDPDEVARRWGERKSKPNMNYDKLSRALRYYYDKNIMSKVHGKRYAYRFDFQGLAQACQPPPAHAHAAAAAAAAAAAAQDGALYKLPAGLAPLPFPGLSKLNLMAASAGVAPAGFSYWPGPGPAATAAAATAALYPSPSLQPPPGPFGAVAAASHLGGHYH
In short: (§1)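 A tag-only sample was pooled with DNA-barcoded human transcription factors that had been expressed in yeast as GST fusions and captured on glutathione beads. The pools were incubated for 30 min at room temperature with 200 nmole of a random double-stranded 16-mer DNA library in Tris/NaCl/DTT/glycerol buffer, then washed, crosslinked with 0.1% formaldehyde, proximity-ligated (BsaI/T4 ligase, 1 h, 37 °C), PCR-amplified and sequenced on an Illumina NextSeq500. Binding signal is each hexamer's read frequency for a factor divided by its frequency for the tag-only sample.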

ETV5 = ETV5 (Homo sapiens, UniProt P41161 1-510); settings: protein: recombinant; tags: N-terminal GST; dsDNA, one strand shown
ETV5, sequence (P41161 whole entry): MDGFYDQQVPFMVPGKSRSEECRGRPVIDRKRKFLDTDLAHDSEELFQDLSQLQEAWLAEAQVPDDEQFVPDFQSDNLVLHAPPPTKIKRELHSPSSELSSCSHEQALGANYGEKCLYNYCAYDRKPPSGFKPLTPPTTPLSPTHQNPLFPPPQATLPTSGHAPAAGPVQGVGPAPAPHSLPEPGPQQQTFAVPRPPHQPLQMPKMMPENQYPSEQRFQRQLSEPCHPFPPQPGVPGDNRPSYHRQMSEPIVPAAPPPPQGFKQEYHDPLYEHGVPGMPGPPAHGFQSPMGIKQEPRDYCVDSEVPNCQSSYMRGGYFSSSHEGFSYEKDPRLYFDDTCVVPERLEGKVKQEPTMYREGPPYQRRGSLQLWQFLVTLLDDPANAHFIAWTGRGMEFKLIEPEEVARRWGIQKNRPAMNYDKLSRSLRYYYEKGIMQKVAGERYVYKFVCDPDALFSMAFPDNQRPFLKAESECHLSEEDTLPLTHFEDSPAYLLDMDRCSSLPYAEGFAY
In short: as §1

HSF1 = HSF1 (Homo sapiens, UniProt Q00613 1-529); settings: protein: recombinant; tags: N-terminal GST; chain copies: 3; dsDNA, one strand shown
HSF1, sequence (Q00613 whole entry): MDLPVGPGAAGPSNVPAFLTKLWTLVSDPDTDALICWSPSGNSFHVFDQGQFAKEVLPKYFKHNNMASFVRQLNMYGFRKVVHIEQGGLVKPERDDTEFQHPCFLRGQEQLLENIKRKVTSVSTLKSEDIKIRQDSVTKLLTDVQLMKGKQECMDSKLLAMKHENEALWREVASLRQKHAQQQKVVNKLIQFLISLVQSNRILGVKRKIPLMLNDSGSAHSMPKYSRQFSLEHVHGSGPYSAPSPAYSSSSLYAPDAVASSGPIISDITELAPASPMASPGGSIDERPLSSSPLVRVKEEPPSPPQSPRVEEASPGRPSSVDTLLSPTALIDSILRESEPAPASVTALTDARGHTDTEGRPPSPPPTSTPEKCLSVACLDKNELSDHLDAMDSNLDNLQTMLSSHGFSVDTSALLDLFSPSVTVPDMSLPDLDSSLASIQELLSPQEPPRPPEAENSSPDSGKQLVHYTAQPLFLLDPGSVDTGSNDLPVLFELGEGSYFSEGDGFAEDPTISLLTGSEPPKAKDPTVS
In short: as §1

SPIC = biological target: T2, SPIC (Homo sapiens, UniProt Q8N5J4 1-248); settings: protein: recombinant; tags: N-terminal GST; dsDNA, one strand shown
T2 sequence: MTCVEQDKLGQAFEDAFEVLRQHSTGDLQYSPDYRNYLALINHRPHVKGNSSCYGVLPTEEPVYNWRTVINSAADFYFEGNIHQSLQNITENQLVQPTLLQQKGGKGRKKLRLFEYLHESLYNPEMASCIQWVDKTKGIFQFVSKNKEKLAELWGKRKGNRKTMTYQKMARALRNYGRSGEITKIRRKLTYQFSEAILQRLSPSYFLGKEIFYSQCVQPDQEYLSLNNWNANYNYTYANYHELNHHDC
In short: as §1

ELF4 = ELF4 (Homo sapiens, UniProt Q99607 1-663); settings: protein: recombinant; tags: N-terminal GST; dsDNA, one strand shown
ELF4, sequence (Q99607 whole entry): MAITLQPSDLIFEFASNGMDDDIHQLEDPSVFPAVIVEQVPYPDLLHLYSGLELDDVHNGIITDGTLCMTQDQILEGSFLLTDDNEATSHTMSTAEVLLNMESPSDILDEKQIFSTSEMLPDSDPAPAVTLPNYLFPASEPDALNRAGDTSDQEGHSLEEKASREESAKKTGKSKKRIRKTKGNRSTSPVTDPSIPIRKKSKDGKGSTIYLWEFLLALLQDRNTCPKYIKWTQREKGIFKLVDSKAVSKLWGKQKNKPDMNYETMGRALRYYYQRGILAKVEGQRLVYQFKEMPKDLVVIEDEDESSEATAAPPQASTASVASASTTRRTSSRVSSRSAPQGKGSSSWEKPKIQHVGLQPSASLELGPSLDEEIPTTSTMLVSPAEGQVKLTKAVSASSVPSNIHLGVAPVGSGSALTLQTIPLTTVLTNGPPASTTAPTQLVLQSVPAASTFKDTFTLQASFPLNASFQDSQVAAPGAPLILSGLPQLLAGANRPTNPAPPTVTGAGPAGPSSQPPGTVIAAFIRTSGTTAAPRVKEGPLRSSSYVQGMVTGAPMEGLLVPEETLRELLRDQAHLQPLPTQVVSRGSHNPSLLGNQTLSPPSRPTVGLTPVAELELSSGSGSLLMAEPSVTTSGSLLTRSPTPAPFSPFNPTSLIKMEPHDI
In short: as §1

ELK4 = biological target: T3, ELK4 (Homo sapiens, UniProt P28324-2 1-405); settings: protein: recombinant; tags: N-terminal GST; dsDNA, one strand shown
T3 sequence: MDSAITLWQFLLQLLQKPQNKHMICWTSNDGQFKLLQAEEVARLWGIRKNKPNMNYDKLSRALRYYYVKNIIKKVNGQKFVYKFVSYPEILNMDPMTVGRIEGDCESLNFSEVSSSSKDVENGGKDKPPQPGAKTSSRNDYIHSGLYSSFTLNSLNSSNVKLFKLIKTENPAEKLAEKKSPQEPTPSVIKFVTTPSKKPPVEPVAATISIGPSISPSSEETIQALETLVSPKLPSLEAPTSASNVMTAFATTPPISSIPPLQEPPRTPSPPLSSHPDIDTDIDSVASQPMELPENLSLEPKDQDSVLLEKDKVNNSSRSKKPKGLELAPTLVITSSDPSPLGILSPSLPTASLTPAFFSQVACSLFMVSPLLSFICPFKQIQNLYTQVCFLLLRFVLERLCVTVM
In short: as §1

ETV2 = biological target: T4, ETV2 (Homo sapiens, UniProt O00321 1-342); settings: protein: recombinant; tags: N-terminal GST; dsDNA, one strand shown
T4 sequence: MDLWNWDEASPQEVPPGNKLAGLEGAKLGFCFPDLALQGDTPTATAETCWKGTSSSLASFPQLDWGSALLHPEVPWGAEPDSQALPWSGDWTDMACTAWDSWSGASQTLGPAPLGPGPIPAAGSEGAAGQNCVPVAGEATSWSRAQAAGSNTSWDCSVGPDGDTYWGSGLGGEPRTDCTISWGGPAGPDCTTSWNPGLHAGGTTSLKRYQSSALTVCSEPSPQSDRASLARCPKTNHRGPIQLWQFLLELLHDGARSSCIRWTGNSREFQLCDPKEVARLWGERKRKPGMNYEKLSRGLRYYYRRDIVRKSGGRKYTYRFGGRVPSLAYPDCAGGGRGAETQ
In short: as §1

ELF3 = biological target: T5, ELF3 (Homo sapiens, UniProt P78545 1-371); settings: protein: recombinant; tags: N-terminal GST; dsDNA, one strand shown
T5 sequence: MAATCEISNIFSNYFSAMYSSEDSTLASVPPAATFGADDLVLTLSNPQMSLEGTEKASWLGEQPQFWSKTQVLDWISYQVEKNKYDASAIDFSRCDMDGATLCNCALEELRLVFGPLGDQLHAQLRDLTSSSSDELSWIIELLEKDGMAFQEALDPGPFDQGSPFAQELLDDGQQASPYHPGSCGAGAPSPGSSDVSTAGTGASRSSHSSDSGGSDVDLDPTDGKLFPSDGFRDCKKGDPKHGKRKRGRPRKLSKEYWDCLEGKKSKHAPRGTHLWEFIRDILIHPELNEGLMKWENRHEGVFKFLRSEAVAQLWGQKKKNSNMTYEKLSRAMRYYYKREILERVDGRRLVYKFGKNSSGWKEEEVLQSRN
In short: as §1

CRX = CRX (Homo sapiens, UniProt O43186 1-299); settings: protein: recombinant; tags: N-terminal GST; dsDNA, one strand shown
CRX, sequence (O43186 whole entry): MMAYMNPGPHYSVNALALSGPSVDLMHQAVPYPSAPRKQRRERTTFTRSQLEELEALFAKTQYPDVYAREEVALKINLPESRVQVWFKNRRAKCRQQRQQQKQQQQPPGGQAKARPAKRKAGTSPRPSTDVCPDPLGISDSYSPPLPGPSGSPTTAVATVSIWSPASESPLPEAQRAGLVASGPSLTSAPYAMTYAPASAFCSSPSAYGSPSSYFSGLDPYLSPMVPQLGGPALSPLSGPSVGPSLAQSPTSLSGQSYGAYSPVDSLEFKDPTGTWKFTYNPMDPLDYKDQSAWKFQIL
In short: as §1

ETV1 = ETV1 (Homo sapiens, UniProt P50549 1-477); settings: protein: recombinant; tags: N-terminal GST; dsDNA, one strand shown
ETV1, sequence (P50549 whole entry): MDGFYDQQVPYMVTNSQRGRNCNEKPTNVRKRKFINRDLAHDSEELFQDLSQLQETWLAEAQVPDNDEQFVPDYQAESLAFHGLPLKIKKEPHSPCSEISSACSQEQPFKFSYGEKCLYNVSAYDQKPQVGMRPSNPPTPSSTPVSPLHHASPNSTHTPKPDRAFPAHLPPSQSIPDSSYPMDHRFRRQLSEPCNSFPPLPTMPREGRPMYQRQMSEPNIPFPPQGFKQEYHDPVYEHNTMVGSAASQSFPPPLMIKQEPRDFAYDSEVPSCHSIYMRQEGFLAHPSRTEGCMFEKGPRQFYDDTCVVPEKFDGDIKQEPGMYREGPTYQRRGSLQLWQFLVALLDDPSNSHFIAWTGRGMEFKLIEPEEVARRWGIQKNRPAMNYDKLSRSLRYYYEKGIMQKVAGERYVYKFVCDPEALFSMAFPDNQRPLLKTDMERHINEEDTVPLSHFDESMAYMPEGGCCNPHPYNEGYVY
In short: as §1

ERF = biological target: T6, ERF (Homo sapiens, UniProt P50548 1-548); settings: protein: recombinant; tags: N-terminal GST; dsDNA, one strand shown
T6 sequence: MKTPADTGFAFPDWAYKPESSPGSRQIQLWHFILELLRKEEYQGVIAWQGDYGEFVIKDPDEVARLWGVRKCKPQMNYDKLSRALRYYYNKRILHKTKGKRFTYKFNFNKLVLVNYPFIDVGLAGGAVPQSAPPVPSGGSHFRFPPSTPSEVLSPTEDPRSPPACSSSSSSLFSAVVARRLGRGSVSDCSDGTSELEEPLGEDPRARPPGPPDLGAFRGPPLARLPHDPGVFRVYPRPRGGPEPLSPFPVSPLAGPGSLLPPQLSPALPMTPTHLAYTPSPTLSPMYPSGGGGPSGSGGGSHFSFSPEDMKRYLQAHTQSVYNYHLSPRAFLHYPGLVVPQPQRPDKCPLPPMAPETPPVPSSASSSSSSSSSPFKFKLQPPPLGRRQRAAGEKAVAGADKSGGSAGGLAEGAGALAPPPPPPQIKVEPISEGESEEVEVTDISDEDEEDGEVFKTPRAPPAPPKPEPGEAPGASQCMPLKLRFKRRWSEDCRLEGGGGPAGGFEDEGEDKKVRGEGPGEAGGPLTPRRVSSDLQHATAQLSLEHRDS
In short: as §1

ETV3L = biological target: T7, ETV3L (Homo sapiens, UniProt Q6ZN32 1-361); settings: protein: recombinant; tags: N-terminal GST; dsDNA, one strand shown
T7 sequence: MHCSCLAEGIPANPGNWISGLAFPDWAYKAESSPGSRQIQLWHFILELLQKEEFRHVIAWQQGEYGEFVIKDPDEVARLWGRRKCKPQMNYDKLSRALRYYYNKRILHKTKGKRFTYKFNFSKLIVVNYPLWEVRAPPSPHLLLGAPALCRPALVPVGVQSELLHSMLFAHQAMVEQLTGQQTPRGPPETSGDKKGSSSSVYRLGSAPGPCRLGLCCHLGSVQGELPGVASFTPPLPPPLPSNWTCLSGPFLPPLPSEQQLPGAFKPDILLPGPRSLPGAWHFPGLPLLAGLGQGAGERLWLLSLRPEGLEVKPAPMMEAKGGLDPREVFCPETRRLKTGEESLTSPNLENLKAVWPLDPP
In short: as §1

ETS2 = biological target: T8, ETS2 (Homo sapiens, UniProt P15036 1-469); settings: protein: recombinant; tags: N-terminal GST; dsDNA, one strand shown
T8 sequence: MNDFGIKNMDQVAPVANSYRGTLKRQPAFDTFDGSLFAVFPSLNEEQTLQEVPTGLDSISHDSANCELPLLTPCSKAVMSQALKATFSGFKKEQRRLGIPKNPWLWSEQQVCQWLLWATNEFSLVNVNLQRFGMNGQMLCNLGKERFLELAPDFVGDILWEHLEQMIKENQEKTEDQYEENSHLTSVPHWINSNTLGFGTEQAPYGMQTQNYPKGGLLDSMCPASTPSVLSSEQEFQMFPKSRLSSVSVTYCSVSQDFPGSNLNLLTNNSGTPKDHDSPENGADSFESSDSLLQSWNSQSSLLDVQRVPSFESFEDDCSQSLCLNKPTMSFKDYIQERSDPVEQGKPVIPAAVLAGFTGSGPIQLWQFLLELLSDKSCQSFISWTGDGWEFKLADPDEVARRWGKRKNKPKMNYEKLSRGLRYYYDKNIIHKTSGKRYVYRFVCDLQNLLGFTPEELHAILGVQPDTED
In short: as §1

SPDEF = biological target: T9, SPDEF (Homo sapiens, UniProt O95238 1-335); settings: protein: recombinant; tags: N-terminal GST; dsDNA, one strand shown
T9 sequence: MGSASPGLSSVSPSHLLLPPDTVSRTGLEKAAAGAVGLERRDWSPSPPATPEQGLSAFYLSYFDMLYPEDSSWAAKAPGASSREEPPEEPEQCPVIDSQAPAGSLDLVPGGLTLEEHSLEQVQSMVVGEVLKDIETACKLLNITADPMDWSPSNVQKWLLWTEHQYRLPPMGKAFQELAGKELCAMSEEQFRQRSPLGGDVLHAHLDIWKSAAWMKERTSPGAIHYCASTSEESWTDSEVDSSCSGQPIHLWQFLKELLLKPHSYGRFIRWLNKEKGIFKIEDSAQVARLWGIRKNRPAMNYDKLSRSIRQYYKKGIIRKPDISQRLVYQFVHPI
In short: as §1

ETV7 = biological target: T10, ETV7 (Homo sapiens, UniProt Q9Y603 1-341); settings: protein: recombinant; tags: N-terminal GST; dsDNA, one strand shown
T10 sequence: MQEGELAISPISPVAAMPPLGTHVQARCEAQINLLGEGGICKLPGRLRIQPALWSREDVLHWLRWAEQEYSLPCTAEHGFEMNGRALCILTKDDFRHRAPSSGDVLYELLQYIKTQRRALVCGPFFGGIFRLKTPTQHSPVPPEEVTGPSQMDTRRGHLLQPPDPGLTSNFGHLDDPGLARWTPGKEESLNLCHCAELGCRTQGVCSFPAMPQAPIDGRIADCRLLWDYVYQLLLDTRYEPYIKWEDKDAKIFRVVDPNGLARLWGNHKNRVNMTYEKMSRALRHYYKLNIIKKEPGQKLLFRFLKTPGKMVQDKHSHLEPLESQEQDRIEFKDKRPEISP
In short: as §1

ELF5 = biological target: T11, ELF5 (Homo sapiens, UniProt Q9UKW6-2 1-255); settings: protein: recombinant; tags: N-terminal GST; dsDNA, one strand shown
T11 sequence: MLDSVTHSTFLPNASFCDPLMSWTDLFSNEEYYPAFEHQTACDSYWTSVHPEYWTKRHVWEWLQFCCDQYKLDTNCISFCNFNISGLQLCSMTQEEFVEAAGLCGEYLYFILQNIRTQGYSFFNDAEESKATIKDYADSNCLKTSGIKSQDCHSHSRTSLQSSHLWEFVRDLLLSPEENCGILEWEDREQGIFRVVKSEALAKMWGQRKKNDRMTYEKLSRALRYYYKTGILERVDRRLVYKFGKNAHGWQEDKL
In short: as §1

ETV3 = biological target: T12, ETV3 (Homo sapiens, UniProt P41162-2 1-143); settings: protein: recombinant; tags: N-terminal GST; dsDNA, one strand shown
T12 sequence: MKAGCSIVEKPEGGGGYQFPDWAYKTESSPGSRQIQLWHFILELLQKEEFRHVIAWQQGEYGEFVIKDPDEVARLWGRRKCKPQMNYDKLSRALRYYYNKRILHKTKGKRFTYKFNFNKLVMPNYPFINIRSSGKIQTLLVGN
In short: as §1

ETV6 = ETV6 (Homo sapiens, UniProt P41212 1-452); settings: protein: recombinant; tags: N-terminal GST; dsDNA, one strand shown
ETV6, sequence (P41212 whole entry): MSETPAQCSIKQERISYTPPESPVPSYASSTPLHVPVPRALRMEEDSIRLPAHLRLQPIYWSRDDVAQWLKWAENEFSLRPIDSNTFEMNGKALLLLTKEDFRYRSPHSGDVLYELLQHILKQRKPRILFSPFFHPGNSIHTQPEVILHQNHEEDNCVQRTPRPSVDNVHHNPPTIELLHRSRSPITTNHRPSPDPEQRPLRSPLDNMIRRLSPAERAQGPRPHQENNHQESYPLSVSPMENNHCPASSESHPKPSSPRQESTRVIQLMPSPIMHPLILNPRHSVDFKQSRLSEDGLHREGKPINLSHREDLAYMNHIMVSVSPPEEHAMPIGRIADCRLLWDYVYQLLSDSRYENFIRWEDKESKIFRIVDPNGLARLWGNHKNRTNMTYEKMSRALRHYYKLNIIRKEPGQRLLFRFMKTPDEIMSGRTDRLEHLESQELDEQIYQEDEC
In short: as §1

With CCATCT the binding signal (FEV) was 1.27 fold enrichment (6-mer frequency, TF over GST control), the binding signal (ETV5) was 1.29 fold enrichment (6-mer frequency, TF over GST control) and the binding signal (HSF1) was 1.31 fold enrichment (6-mer frequency, TF over GST control). The binding signal (SPIC) was 1.35 fold enrichment (6-mer frequency, TF over GST control), the binding signal (ELF4) was 1.25 fold enrichment (6-mer frequency, TF over GST control) and the binding signal (ELK4) was 1.4 fold enrichment (6-mer frequency, TF over GST control). For the same sequence, the binding signal (ETV2) was 1.39 fold enrichment (6-mer frequency, TF over GST control), the binding signal (ELF3) was 1.34 fold enrichment (6-mer frequency, TF over GST control) and the binding signal (CRX) was 1.28 fold enrichment (6-mer frequency, TF over GST control). For the same sequence, the binding signal (ETV1) was 1.34 fold enrichment (6-mer frequency, TF over GST control), the binding signal (ERF) was 1.41 fold enrichment (6-mer frequency, TF over GST control) and the binding signal (ETV3L) was 1.35 fold enrichment (6-mer frequency, TF over GST control). The binding signal (ETS2) was 1.35 fold enrichment (6-mer frequency, TF over GST control), the binding signal (SPDEF) was 1.11 fold enrichment (6-mer frequency, TF over GST control) and the binding signal (ETV7) was 1.33 fold enrichment (6-mer frequency, TF over GST control). For the same sequence, the binding signal (ELF5) was 1.27 fold enrichment (6-mer frequency, TF over GST control), the binding signal (ETV3) was 1.25 fold enrichment (6-mer frequency, TF over GST control) and the binding signal (ETV6) was 1.25 fold enrichment (6-mer frequency, TF over GST control).
